Broadly, the AC50 is the concentration giving half of the maximal activity seen.

Inconclusive results are not listed. Active and inactive are the calls of the source. Rule for the calls: active = hit-call score of the fitted dose curve at least 0.9, where 1 is the maximum; inconclusive = response in the unintended direction; inactive = score below 0.9.

The target of the experiment is human Peroxisome Proliferator-activated Receptor alpha (PPARa), PPARA (gene 5465) (UniProt Q07869). Nature of the experiment: ATG_PPARa_TRANS: Attagene TRANS-FACTORIAL HepG2 Assay for human Peroxisome Proliferator-activated Receptor alpha (PPARa) (AID 2283001).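 For AC50: potency for gain of reporter signal over DMSO so agonist or activator.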 The procedure: ATG_TRANS is a cell-based, multiplexed-readout assay that uses HepG2, a human liver cell line, with measurements taken at 24 hours after chemical dosing in a 24-well plate.ATG_PPARa_TRANS is one of 30 assay component(s) measured or calculated from the ATG_TRANS assay. It is designed to make measurements of mRNA induction, a form of inducible reporter, as detected with fluorescence intensity signals by Reverse transcription polymerase chain reaction (RT-PCR) and Capillary electrophoresis technology.Data from the assay component ATG_PPARa_TRANS was analyzed into 1 assay endpoint. This assay endpoint, ATG_PPARa_TRANS, was analyzed in the positive analysis fitting direction relative to DMSO as the negative control and baseline of activity. Using a type of inducible reporter, measures of mRNA for gain-of-signal activity can be used to understand the reporter gene at the transcription factor-level as they relate to the gene PPARA. Furthermore, this assay endpoint can be referred to as a primary readout, because this assay has produced multiple assay endpoints where this one serves a reporter gene function. To generalize the intended target to other relatable targets, this assay endpoint is annotated to the nuclear receptor intended target family, where the subfamily is non-steroidal.
Sequence of human Peroxisome Proliferator-activated Receptor alpha (PPARa), PPARA (gene 5465) (Q07869 whole entry, looked up): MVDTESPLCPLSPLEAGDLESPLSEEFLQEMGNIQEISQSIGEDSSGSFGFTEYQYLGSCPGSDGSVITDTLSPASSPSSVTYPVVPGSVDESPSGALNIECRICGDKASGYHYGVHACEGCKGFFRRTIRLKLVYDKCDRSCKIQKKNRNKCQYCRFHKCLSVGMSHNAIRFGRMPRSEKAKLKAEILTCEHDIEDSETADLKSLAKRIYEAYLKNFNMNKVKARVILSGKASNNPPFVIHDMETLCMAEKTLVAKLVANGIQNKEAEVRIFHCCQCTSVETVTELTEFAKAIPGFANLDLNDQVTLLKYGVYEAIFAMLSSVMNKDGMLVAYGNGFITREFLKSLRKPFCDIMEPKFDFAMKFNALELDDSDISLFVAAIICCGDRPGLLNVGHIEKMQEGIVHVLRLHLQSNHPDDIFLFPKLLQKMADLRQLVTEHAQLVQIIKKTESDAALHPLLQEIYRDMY
Human liver HepG2 cells are transiently transfected with multiple reporter transcription units (MRTUs) in 6-well plates using FuGene 6 reagent (Roche; 3 ml FuGene/1 mg DNA). The MRTU constructs are regulated by a cis-regulating element (promoter). […] A major difference between the CIS and TRANS system is that in CIS activities of endogenous TFs are measured, whereas the TRANS assay evaluates changes in activities of exogenous, chimeric NR-Gal4 proteins. […] At the end of 24 hour incubation, total RNA was isolated using TriZol reagent (Invitrogen). The isolated RNA is then reverse-transcribed using oligo(dT) primer and Mo-MLV reverse transcriptase (Invitrogen) with DNAse I (Ambion) treatment for 30 min. The one-tenth of the produced cDNA was amplified by PCR using Taq DNA polymerase (Invitrogen) and two reporter sequence-specific primers. The PCR products were fluorescently labeled by primer extension with 6-arboxyfluorescein (6-FAM) 5'-labeled reporter sequence-specific primer (2 min at 95 C, 20 s at 68 C and 10 min at 72 C) and these products were digested with 5U of HpaI (New England Biolabs) for 2h at 37 C. The fragments were purified using Qiaquick PCR columns (Qiagen), analyzed on an ABI 3130xL genetic analyzer (Applied Biosystems) with peak positions identified by using a set of X-rhodamine (ROX)-labeled MapMarker1000 molecular weight standards (BioVentures). The raw capillary electrophoresis data was processed using Attagraph software (Attagene).
On to `CCc1cc(SCc2sc(-c3ccc(C(F)(F)F)cc3)nc2CN2CCN(c3ccc(OC)cc3)CC2)ccc1OCC(=O)O`, for which the AC50 is 0.0501 µM (active).

With `CCC(C)(C)C(=O)O[C@H]1C[C@@H](C)C=C2C=C[C@H](C)[C@H](CC[C@@H]3C[C@@H](O)CC(=O)O3)[C@H]21`, the outcome was inactive.

Turning to `Oc1ccc2c(c1)-c1ccccc1C2`, the molecule was called inactive.

As for `COCCOCCOCCOC`, the molecule was called inactive.

`CCOC(=O)CC(CC(=O)OCC)(OC(C)=O)C(=O)OCC`: the result was inactive.

`CC(=O)OC[C@H]1O[C@@](COC(C)=O)(O[C@H]2O[C@H](COC(C)=O)[C@@H](OC(C)=O)[C@H](OC(C)=O)[C@H]2OC(C)=O)[C@@H](OC(C)=O)[C@@H]1OC(C)=O`: the molecule was classed as inactive.

Regarding `COc1cccc(-c2ccc(/C=C\CN3CCCCCC3)cc2Cl)c1`, the result was inactive.

Take `O=P(OC(CCl)CCl)(OC(CCl)CCl)OC(CCl)CCl`: the outcome was inactive.

On to `CC[C@H]1OC(=O)[C@H](C)[C@@H](O[C@H]2C[C@@](C)(OC)[C@@H](O)[C@H](C)O2)[C@H](C)[C@@H](O[C@@H]2O[C@H](C)C[C@H](N(C)C)[C@H]2O)[C@](C)(O)C[C@@H](C)C(=O)[C@H](C)[C@@H](O)[C@]1(C)O`, for which the outcome was inactive.

As for `CC(=O)c1ccc2c(c1)[C@H](NC(=O)c1ccc(F)cc1)[C@@H](O)C(C)(C)O2`, the result was inactive.

On to `CC[C@H]1CC[C@H](NCc2cc3c(cc2OC)[C@H]2C[C@H]2C(=O)N3C)[C@H](c2ccccc2)N1`, for which the result was inactive.

Take `CCCCCCc1ccc(O)cc1O`: the result was inactive.

Consider `Cc1ccc(S(=O)(=O)O)cc1C`, for which the molecule was classed as inactive.

As to `CCCCC(CC)COC(=O)CCCCCCCCC(=O)OCC(CC)CCCC` (stereo not given), the molecule was called inactive.

Regarding `CCOC(=O)c1ccc(C2CCC(NC[C@H](O)COc3ccc(O)c(NS(C)(=O)=O)c3)CC2)cc1` (stereo not given in full), the AC50 is 54.8 µM (active).

With `O=c1[nH]c2ccc(S(=O)CCN3CCC(Cc4ccc(F)cc4)CC3)cc2o1` (stereo not given), the molecule was classed as inactive.

With `CCCCCCCCO`, the call was inactive.

With `COCCOc1cc2cc(C(=O)NC3CCN(C(C)C)CC3)n(CC(=O)Nc3ccc(Cl)cn3)c2cn1`, the molecule was classed as inactive.

For `COc1ccc2sc(C(=O)Nc3nnn[nH]3)c(OC(C)C)c2c1`, the result was inactive.

Regarding `Cc1c(-c2cccnc2)c2ccccc2n1CCCCC(=O)O`, the call was inactive.

On to `O=C(O)c1cccc(Oc2ccccc2)c1`, for which the result was inactive.

In the case of `COc1ccc(/C=C/S(=O)(=O)NC(=O)c2ccc(C)cc2Cl)cc1`, the molecule was called inactive.

Turning to `CC(=O)OCCC(C)C`, the outcome was inactive.

As for `CCCCCCCCCCCCCCCO`, the molecule was called inactive.

For the molecule `CCCN(C1CCN(C(=O)C2CCNCC2)CC1)[C@@H]1CCc2ccc(OC)cc2C1`, the AC50 was 146 µM (active).

In the case of `C=CCCCCCCCCC(=O)O`, the AC50 was 26.7 µM (active).

Turning to `Cc1[nH]cnc1C[C@H]1CCc2c(C)c3ccccc3n2C1=O`, the result was inactive.

For `Cc1ccc(N)cc1O`, the molecule was called inactive.

Consider `O=C1OC(=O)C2C3C=CC(C3)C12` (stereo not given), for which the result was inactive.

Regarding `CC(C)=CCCC(C)=CC=O`, the half-maximal activity concentration (AC50) was 58.6 µM (active).

In the case of `CCNc1ccccc1`, the molecule was called inactive.

Turning to `COC(=O)c1c(Cl)c(Cl)c(C(=O)OC)c(Cl)c1Cl`, the molecule was classed as inactive.

For `O=C(NS(=O)(=O)/C=C/c1ccccc1)c1ccc(F)cc1Cl`, the outcome was inactive.

As to `Cn1cnc([N+](=O)[O-])c1Sc1ncnc2nc[nH]c12`, the AC50 is 26.4 µM (active).

`CC(C)=CCC/C(C)=C\CO`: the result was inactive.

In the case of `O=C(O)CC(O)C(=O)O` (stereo not given), the outcome was inactive.

For `O=C(O)CCN(C1(C(=O)NO)CCCC1)S(=O)(=O)c1ccc(Oc2ccc(F)cc2)cc1`, the call was inactive.

With `C1N2CN3CN1CN(C2)C3`, the molecule was classed as inactive.

Consider `CC(C)=CCCC(C)CCO` (stereo not given), for which the AC50 is 65.5 µM (active).

For `O=C(O)c1cccc(N(Cc2cccnc2)c2ccc(OC(F)F)c(OC(F)F)c2)c1`, the molecule was called inactive.

These data come from PubChem BioAssay (EPA / NIEHS).
